Where “and” joins values, the source holds several entries; their conditions need not be identical. Equal entries are not always repeated.

A word on the ΔTm: it is the shift of the melting midpoint relative to a reference.

The target of test [1] is Bromodomain-containing protein 4 (Homo sapiens) (UniProt O60885). Particulars: Compound concentration 10.0 uM, Protein concentration 2.0 uM.
For test [2], the target named is T1, Transcription intermediary factor 1-alpha (Homo sapiens) (UniProt O15164).
T1 sequence (whole entry): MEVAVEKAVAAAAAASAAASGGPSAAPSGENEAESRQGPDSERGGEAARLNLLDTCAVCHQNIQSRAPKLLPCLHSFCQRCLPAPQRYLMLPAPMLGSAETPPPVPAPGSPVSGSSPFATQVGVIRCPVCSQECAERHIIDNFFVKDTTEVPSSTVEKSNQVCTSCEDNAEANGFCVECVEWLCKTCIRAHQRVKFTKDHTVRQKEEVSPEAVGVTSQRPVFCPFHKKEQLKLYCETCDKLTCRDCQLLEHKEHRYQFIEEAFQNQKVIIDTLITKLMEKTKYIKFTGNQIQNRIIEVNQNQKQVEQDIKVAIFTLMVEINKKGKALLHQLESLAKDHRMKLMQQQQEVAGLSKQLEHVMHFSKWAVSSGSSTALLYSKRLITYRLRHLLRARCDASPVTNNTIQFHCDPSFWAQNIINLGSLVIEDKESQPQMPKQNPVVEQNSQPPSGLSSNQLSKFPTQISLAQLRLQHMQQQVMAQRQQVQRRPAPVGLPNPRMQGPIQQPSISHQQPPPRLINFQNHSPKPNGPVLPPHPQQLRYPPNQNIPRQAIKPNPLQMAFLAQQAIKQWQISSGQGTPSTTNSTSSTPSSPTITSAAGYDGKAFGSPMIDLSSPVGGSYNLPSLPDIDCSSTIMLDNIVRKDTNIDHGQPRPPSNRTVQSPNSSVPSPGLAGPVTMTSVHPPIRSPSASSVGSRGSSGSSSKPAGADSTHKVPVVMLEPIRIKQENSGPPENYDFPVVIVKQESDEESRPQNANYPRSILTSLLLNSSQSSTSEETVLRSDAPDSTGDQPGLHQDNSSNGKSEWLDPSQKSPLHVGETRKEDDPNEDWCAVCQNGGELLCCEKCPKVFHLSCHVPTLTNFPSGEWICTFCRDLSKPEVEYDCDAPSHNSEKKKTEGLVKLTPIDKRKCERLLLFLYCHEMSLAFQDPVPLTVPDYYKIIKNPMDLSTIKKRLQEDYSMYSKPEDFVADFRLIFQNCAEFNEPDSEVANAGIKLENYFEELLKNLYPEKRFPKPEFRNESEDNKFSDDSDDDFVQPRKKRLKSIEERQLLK
Particulars: Compound concentration 10.0 uM, Protein concentration 2.0 uM.

With `COc1cc2c(cc1NS(=O)(=O)c1ccc(Br)cc1C)n(C)c(=O)n2C`, the ΔTm in test [1] is 1.42 °C and 2.26 °C; in test [2], 2.87 °C.

Source of the values: ChEMBL document CHEMBL4649982, “Selective targeting of Bromodomains of the Bromodomain-PHD Fingers family impairs osteoclast differentiation” (ACS Chem Biol, 2017).
